Autofluor counter: flagged as autofluorescent in microsphere protease counterscreen. compound autofluorescence counterscreen, microsphere flow cytometry; hits give high values. actives 3.1% (n = 360,000). fluorescence intensity (concentration not given with the values); in the data active = fluorescence intensity above about 16000; inconclusive = no clear call, values can overlap the other calls
BH1578 lux ind: inducers of Vibrio cholerae quorum light production without autoinducers. V. cholerae BH1578 lux reporter, luminescence, 6 h. activation, % at 18.7 µM. actives 0.16% (n = 350,000). AID 588436; in the data active = activation mostly above about 9.7%, no sharp cut-off; inconclusive = no clear call, values can overlap the other calls; inactive = mostly below about 3.7%
BoNT F protease: inhibitors of Botulinum neurotoxin F light chain protease. Multiplex microsphere protease cleavage assay, flow cytometry. inhibition, % at 10 µM. actives 0.22% (n = 360,000). AID 588497; in the data active = inhibition above about 35%, passing the limit was not always enough; inconclusive = no clear call, values can overlap the other calls
BoNT-A LC inh2: BoNT A light chain protease inhibition; actives 0.17% (n = 360,000); inhibition, % at 10 µM; multiplex microsphere protease substrate cleavage, flow cytometry
BJeLR lethal: BJeLR cell viability loss; inhibition, % (no concentration beside the values); actives 0.17% (n = 300,000); BJeLR (HRASV12) viability, CellTiter-Glo ATP luminescence, 48 h; in the data active = inhibition above about 50%; inconclusive = no clear call, values can overlap the other calls
Anthrax LF inh2: anthrax lethal factor protease inhibition; multiplex microsphere protease cleavage assay, LF; inhibition, % at 10 µM; actives 0.12% (n = 360,000)
Target sequence (P15917 whole entry, looked up): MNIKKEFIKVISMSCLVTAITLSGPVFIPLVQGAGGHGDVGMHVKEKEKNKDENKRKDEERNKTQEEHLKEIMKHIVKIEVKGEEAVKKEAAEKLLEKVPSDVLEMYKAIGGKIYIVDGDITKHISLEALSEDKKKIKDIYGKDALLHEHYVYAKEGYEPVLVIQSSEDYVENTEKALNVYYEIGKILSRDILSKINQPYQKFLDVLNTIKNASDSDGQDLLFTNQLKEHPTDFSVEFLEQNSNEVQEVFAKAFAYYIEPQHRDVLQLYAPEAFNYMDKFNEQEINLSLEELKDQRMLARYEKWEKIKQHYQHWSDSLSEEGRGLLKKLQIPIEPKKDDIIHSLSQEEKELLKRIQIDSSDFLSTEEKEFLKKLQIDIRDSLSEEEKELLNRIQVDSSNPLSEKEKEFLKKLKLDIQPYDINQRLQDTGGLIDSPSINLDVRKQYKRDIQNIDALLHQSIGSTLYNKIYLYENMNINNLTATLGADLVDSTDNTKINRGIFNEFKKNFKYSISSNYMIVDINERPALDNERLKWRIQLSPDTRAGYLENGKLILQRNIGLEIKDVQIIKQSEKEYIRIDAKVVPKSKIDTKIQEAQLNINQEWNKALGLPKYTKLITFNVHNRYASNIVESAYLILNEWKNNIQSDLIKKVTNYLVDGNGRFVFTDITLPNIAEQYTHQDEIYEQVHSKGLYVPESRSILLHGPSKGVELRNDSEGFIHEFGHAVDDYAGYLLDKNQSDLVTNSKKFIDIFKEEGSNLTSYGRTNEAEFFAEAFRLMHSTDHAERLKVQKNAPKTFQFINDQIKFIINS
Numbers stand for hits. Sampled rows, rich in hits. Any-hit rate of the full collection: about 3.7%. Rule as the data show it, unless noted: active = inhibition above about 30%; inconclusive = no clear call, values can overlap the other calls; inactive = below that.

`COCCNC(=O)C1(C)CCN(Cc2cccc(Oc3ccccc3)c2)C1` (stereo not given) gave Autofluor counter inactive, BH1578 lux ind inactive, BoNT F protease inactive, BoNT-A LC inh2 inactive and Anthrax LF inh2 inactive.
For O=C(c1ccc(Cn2cc(Br)cn2)cc1)N1CCN(c2ccccc2)CC1 the results were Autofluor counter 23168, BH1578 lux ind inactive, BoNT F protease inactive, BoNT-A LC inh2 inactive, BJeLR lethal inactive and Anthrax LF inh2 inactive.
Screening Cc1nn(C)cc1/C=C/C(=O)c1ccccc1 returned Autofluor counter 16636, BH1578 lux ind inactive, BoNT F protease inactive, BoNT-A LC inh2 inactive, BJeLR lethal inactive and Anthrax LF inh2 inactive.
Screening O=C(CCCn1c(=O)c2sccc2n(CC(=O)OCc2ccccc2)c1=O)NCc1ccco1 returned Autofluor counter inactive, BH1578 lux ind inactive, BoNT F protease inactive, BoNT-A LC inh2 inactive, BJeLR lethal inactive and Anthrax LF inh2 inactive.
For CC1(C)CC(=O)C=C(c2ccc(-c3cccc4c3sc3ccccc34)cc2)C1=O the results were Autofluor counter inactive, BH1578 lux ind inactive, BoNT F protease inactive, BoNT-A LC inh2 inactive and Anthrax LF inh2 inactive.
For O=C(Nc1ccccc1[N+](=O)[O-])OCC=Cc1ccccc1 the results were Autofluor counter inactive, BH1578 lux ind inactive, BoNT F protease inactive, BoNT-A LC inh2 inactive and Anthrax LF inh2 inactive.
`Cc1ccc(-c2noc(-c3ccoc3C)n2)cc1` gave Autofluor counter inactive, BH1578 lux ind inactive, BoNT F protease inactive, BoNT-A LC inh2 inactive, BJeLR lethal inactive and Anthrax LF inh2 inactive.
CCOC(=O)NCc1ccc2[nH]c(C)cc2c1 was read as Autofluor counter inactive, BH1578 lux ind inactive, BoNT F protease inactive, BoNT-A LC inh2 inactive, BJeLR lethal inactive and Anthrax LF inh2 inactive.
Nc1nonc1-n1nnc(C(=O)N/N=C/c2cccc(Cl)c2)c1CN1CCCC1 was read as Autofluor counter inactive, BH1578 lux ind 32.0, BoNT F protease inactive, BoNT-A LC inh2 inactive, BJeLR lethal inactive and Anthrax LF inh2 inactive.
For CNC[C@H](CC1CCCCC1)NC[C@H](Cc1ccccc1)NCCC12CC3CC(CC(C3)C1)C2 the results were Autofluor counter inactive, BH1578 lux ind inactive, BoNT F protease inactive, BoNT-A LC inh2 inactive, BJeLR lethal 69 and Anthrax LF inh2 inactive.
Screening Cc1csc(N/N=C/c2ccc(O)c([N+](=O)[O-])c2)n1 returned Autofluor counter 22477, BH1578 lux ind inactive, BoNT F protease inactive, BoNT-A LC inh2 inactive, BJeLR lethal inactive and Anthrax LF inh2 inactive.
For CCC12CC1(C(=O)OC)C(=O)N1CCc3c([nH]c4ccccc34)C12 (stereo not given) the results were Autofluor counter inactive, BoNT F protease inactive, BoNT-A LC inh2 inactive and Anthrax LF inh2 inactive.
Screening C#CCNc1c(C)c(C)nc2ncnn12 returned Autofluor counter 24659, BH1578 lux ind inactive, BoNT F protease inactive, BoNT-A LC inh2 inactive, BJeLR lethal inactive and Anthrax LF inh2 inactive.
COc1ccccc1C(=O)Nc1ccc2c(c1)nc(CCNC(=O)c1ccccc1)n2C was read as Autofluor counter inactive, BH1578 lux ind inactive, BoNT F protease inactive, BoNT-A LC inh2 inactive, BJeLR lethal inactive and Anthrax LF inh2 inactive.
`CSCCNC(=O)C1(C)CCN1C(=O)c1ccc(C(C)(C)C)cc1` (stereo not given) gave Autofluor counter inactive, BH1578 lux ind inactive, BoNT F protease inactive, BoNT-A LC inh2 inactive and Anthrax LF inh2 inactive.
`CS(=O)(=O)N1CCN(c2ccc(NC(=O)c3ccc(-c4ccc(Cl)cc4)o3)cc2)CC1` gave Autofluor counter 17675, BH1578 lux ind inactive, BoNT F protease inactive, BoNT-A LC inh2 inactive, BJeLR lethal inactive and Anthrax LF inh2 inactive.
For N=c1c(S(=O)(=O)c2ccc(Cl)cc2)cc2c(=O)n3ccccc3nc2n1CCN1CCOCC1 the results were Autofluor counter 21495, BH1578 lux ind inactive, BoNT F protease inactive, BoNT-A LC inh2 inactive, BJeLR lethal inactive and Anthrax LF inh2 inactive.
CCOC(=O)C1(C)CCCN1C(=O)c1ccc(OC)c(OC)c1 (stereo not given) was read as Autofluor counter inactive, BH1578 lux ind inactive, BoNT F protease inactive, BoNT-A LC inh2 inactive and Anthrax LF inh2 inactive.

Assay outcomes: PubChem BioAssay, several laboratories
